Source: the supplement of paper PMC10646978
± gives the standard deviation.

Key:
Conditions in all cases: modulator concentration 10 µM
[1] = test system: RAW-Dual (murine macrophage reporter line); experiment: NF-kB reporter (SEAP) activity fold change vs agonist alone; higher = enhanced NF-kB activity
In short: (§1)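 In 384-well plates holding 50 000 RAW-Dual murine macrophage reporter cells per well, compound at 10 μM final was pre-incubated for 1 hour at 37 °C, after which a PRR agonist was added overnight. Supernatant SEAP read with QUANTI-Blue at 620 nm absorbance reported NF-κB, and Lucia luciferase read with QUANTI-Luc luminescence reported IRF. Fold change values come from dividing each reporter signal by the mean of agonist-only control wells on the same plate, averaged over replicate plates with propagated errors.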

[2] = test system: RAW-Dual (murine macrophage reporter line); experiment: IRF reporter (Lucia luciferase) activity fold change vs agonist alone; higher = enhanced IRF activity
In short: as §1

[3] = test system: RAW-Dual (murine macrophage reporter line); experiment: viability score (confluency relative to resting cells, overnight) (fraction); higher = more viable, active = viable (0.7 or more)
In short: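 Two confluency masks, generated with IncuCyte software over all imaged wells, were applied to IncuCyte images of RAW-Dual macrophages. The cells, in 384-well plates, had been exposed overnight to 10 μM final compound. The viability score is confluency as a fraction of resting cells, and a compound met the cutoff only with both masks above 70% of resting cells.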

[4] = agonist: CpG ODN 1826 0.5 ug/mL

Structure (SMILES) | NF-kB reporter [1, 4] | NF-kB reporter ([1]; agonist: LPS 0.1 ug/mL) | NF-kB reporter ([1]; agonist: MPLA […]) | IRF reporter ([2]; agonist: 3'3'-cGAMP 10 ug/mL) | IRF reporter ([2]; agonist: LPS 0.1 ug/mL) | IRF reporter ([2]; agonist: MPLA […]) | viability score [3]
CN1CC(c2ccccc2)OC1=O (centres undefined) | 1.06 ± 0.17 | 0.949 ± 0.083 | 1.08 ± 0.093 | 1.07 ± 0.033 | 1.32 ± 0.2 | 1.29 ± 0.23 | 1 (active)
OCC(S)CS (centres undefined) | 0.949 ± 0.072 | 0.909 ± 0.059 | 0.988 ± 0.023 | 0.336 ± 0.034 | 0.84 ± 0.07 | 0.912 ± 0.081 | 0.994 (active)
CC(O)Cn1cnc2c1c(=O)n(C)c(=O)n2C (centres undefined) | 1.06 ± 0.082 | 1.06 ± 0.065 | 1.01 ± 0.036 | 0.99 ± 0.07 | 0.972 ± 0.11 | 0.957 ± 0.11 | 0.998 (active)
CC(CN1c2ccccc2Sc2cccnc21)N(C)C.Cl (centres undefined) | 0.968 ± 0.075 | 0.926 ± 0.11 | 1.07 ± 0.042 | 1.03 ± 0.099 | 0.935 ± 0.14 | 0.921 ± 0.16 | 1 (active)
CC(=O)N(C=Cc1cc[n+](CCCS(=O)(=O)[O-])c2ccccc12)c1ccccc1 | 0.982 ± 0.1 | 1.05 ± 0.063 | 0.908 ± 0.094 | 1.01 ± 0.052 | 1.57 ± 0.16 | 1.25 ± 0.25 | 1.01 (active)
COCCCN1C(=O)C(=Cc2ccc(-c3ccc(Cl)cc3Cl)o2)SC1=S | 0.954 ± 0.054 | 1.01 ± 0.082 | 0.96 ± 0.036 | 1.02 ± 0.052 | 1.01 ± 0.099 | 0.998 ± 0.25 | 1 (active)
CCOC(=O)C1=C(C)N(CC(C)C)C(=O)C1=Cc1cccc(Br)c1 | 1.05 ± 0.11 | 1.04 ± 0.069 | 0.869 ± 0.051 | 0.909 ± 0.03 | 0.963 ± 0.082 | 1.19 ± 0.2 | 0.992 (active)
CC(Nc1ccc(N)cc1)=C1C(=O)c2ccccc2C1=O | 0.913 ± 0.083 | 0.855 ± 0.043 | 1.01 ± 0.09 | 0.888 ± 0.059 | 1.49 ± 0.1 | 1.68 ± 0.15 | 1 (active)
Cc1ccc(C(=O)N2N=C(c3ccc(Cl)cc3)CC2(O)C(F)(F)F)o1 (centres undefined) | 0.721 ± 0.06 | 0.82 ± 0.054 | 0.974 ± 0.097 | 0.975 ± 0.06 | 1.33 ± 0.077 | 1.42 ± 0.16 | 1 (active)
CCCN(CCC)CCc1cccc2c1CC(=O)N2.Cl | 0.998 ± 0.079 | 0.945 ± 0.046 | 1.03 ± 0.074 | 0.926 ± 0.071 | 0.925 ± 0.037 | 0.912 ± 0.083 | 0.997 (active)
CN1CCN(C2=Nc3cc(Cl)ccc3Nc3ccccc32)CC1 | 0.713 ± 0.058 | 0.941 ± 0.057 | 1.13 ± 0.1 | 0.924 ± 0.064 | 1.47 ± 0.11 | 1.46 ± 0.12 | 0.981 (active)
Cc1cc(OC2CCN(S(=O)(=O)CCc3ccccc3)C2)cc(=O)n1C (centres undefined) | 1.13 ± 0.069 | 0.929 ± 0.088 | 1.15 ± 0.067 | 0.7 ± 0.054 | 0.785 ± 0.19 | 0.738 ± 0.29 | 0.975 (active)
CC(C)(C)C(O)/C=C/c1ccc2c(c1)OCO2 (centres undefined) | 1.19 ± 0.066 | 1.26 ± 0.11 | 1.03 ± 0.055 | 0.45 ± 0.029 | 0.877 ± 0.16 | 1.01 ± 0.17 | 0.819 (active)
COC(=O)C1C(=O)C(=CNCc2ccccc2)C(=O)CC1(C)C (centres undefined) | 1.12 ± 0.1 | 0.99 ± 0.072 | 0.943 ± 0.035 | 1.04 ± 0.18 | 1.06 ± 0.049 | 0.992 ± 0.066 | 1 (active)
COc1ccc(OC)c(C=NNC(=O)c2cc(C)oc2C)c1 | 0.912 ± 0.16 | 0.925 ± 0.098 | 0.877 ± 0.067 | 0.936 ± 0.044 | 1.26 ± 0.22 | 1.25 ± 0.2 | 0.566 (inactive)
Cn1c(=O)[nH]c(=O)c2c1nc(N1CCCCC1)n2CCC#N | 1.1 ± 0.07 | 1.09 ± 0.07 | 0.952 ± 0.071 | 0.945 ± 0.033 | 1.33 ± 0.093 | 1.1 ± 0.16 | 1 (active)
Cl.NCCCC[C@H](N)C(=O)O | 1.03 ± 0.31 | 0.949 ± 0.063 | 1.01 ± 0.064 | 0.867 ± 0.052 | 1.2 ± 0.14 | 1.12 ± 0.18 | 1.01 (active)
CC(=NNC(=O)CSc1nc2ccccc2n1Cc1ccccc1)c1ccc(Cl)cc1 | 0.846 ± 0.068 | 0.923 ± 0.089 | 1 ± 0.1 | 0.979 ± 0.046 | 1.4 ± 0.081 | 1.36 ± 0.16 | 1.02 (active)
CC(=O)Nc1ccc(S(=O)(=O)N2CCC(Oc3nc(C)cc(C)n3)C2)cc1 (centres undefined) | 1.13 ± 0.099 | 1.03 ± 0.078 | 0.969 ± 0.033 | 0.988 ± 0.063 | 0.987 ± 0.057 | 0.932 ± 0.15 | 0.998 (active)
COc1cc2c(Oc3ccc(NC(=O)C4(C(=O)Nc5ccc(F)cc5)CC4)cc3F)ccnc2cc1OCCCN1CCOCC1 | 0.179 ± 0.0098 | 0.146 ± 0.013 | 0.238 ± 0.011 | 0.0512 ± 0.015 | 0.0684 ± 0.0041 | 0.138 ± 0.025 | 0.136 (inactive)
O=C(COc1ccc2ccccc2c1)NCC#CCN1CCCCC1 | 0.854 ± 0.036 | 0.981 ± 0.078 | 1.07 ± 0.064 | 1 ± 0.048 | 1.27 ± 0.29 | 1.48 ± 0.49 | 0.956 (active)
C=C1CCN([C@H](C)[C@](O)(Cn2cncn2)c2ccc(F)cc2F)CC1 | 1.21 ± 0.12 | 0.941 ± 0.11 | 0.986 ± 0.095 | 1.19 ± 0.054 | 1.73 ± 0.16 | 1.3 ± 0.15 | 0.134 (inactive)
O=c1cc2c(nn1CC1CCN(CC3(O)CCOCC3)CC1)CCCC2 | 1.08 ± 0.1 | 0.988 ± 0.099 | 0.918 ± 0.066 | 1.08 ± 0.063 | 1.21 ± 0.075 | 1.04 ± 0.17 | 1.01 (active)
CC1(C)CC(=O)C2=C(C1)OC(N)=C(C#N)C21C(=O)Nc2ccc(Br)cc21 (centres undefined) | 0.954 ± 0.077 | 1.05 ± 0.08 | 0.955 ± 0.057 | 0.967 ± 0.032 | 1.18 ± 0.1 | 1.03 ± 0.096 | 1.01 (active)
Cn1c(=O)c2c(ncn2CC2OCCO2)n(C)c1=O | 0.89 ± 0.12 | 0.921 ± 0.067 | 0.99 ± 0.057 | 0.919 ± 0.084 | 0.904 ± 0.11 | 0.845 ± 0.17 | 1 (active)
O=C1C2C3C=CC(C4CC34)C2C(=O)N1N=Cc1ccc(-c2ccc(Cl)cc2)o1 (centres undefined) | 1.01 ± 0.14 | 1.04 ± 0.074 | 0.924 ± 0.068 | 0.968 ± 0.034 | 1.56 ± 0.26 | 1.15 ± 0.1 | 1.01 (active)
CCOC(=O)C1=C(C)NC(=S)NC1c1cccc(C)c1 (centres undefined) | 0.93 ± 0.097 | 1.09 ± 0.097 | 1.05 ± 0.037 | 0.712 ± 0.17 | 0.944 ± 0.045 | 0.835 ± 0.057 | 0.975 (active)
